Source: PubChem BioAssay AID588334 (Broad Institute, 2011)
In all, about 300,000 compounds went through this assay and about 2,300 (0.77%) were called active.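 How the source made its calls: active means mean activation of at least 80% with every replicate also reaching 80%; inconclusive means mean reaches 80% but some replicate falls short; inactive means the rest.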 For the sample, actives were picked, then their nearest neighbours and some compounds at random.

Test: activators of MITF-driven TRPM1 promoter reporter, primary screen, cell-based, SK-MEL-5, luciferase, single point (AID 588334);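 further: 0% = neutral control wells and 100% = parthenolide positive control wells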
Details: SK-MEL-5 TRPM1-promoter luciferase, 24 h; at 12.5 µM; active compounds read high; % of positive control, neutral wells = 0

activation, inactive:
CSCCC(NS(=O)(=O)c1ccc(C)cc1)C(=O)N(C)CC(=O)Nc1ccccc1Br (centres undefined) -13.8%
Cc1ccc2sc(NNC(=O)c3ccc4c(c3)OCCO4)nc2c1C -0.623%
COc1ccc(-c2noc(CCC(=O)N3CCN(c4cccc(C)c4)CC3)n2)cc1 0.066%
COc1ccc(CCNCc2c(-c3ccccc3)n(C)c3ccccc23)cc1 2.46%
CCCNC(=O)c1c(Cl)cnn1-c1ccc(C)cc1 69.7%
CN(CCc1ccccc1)C(=O)c1cccc(NC(=O)Cc2cccc(NC(=O)C3CCCN(C(=O)CCc4ccccc4)C3)c2)c1 (centres undefined) -13.3%
CCOC(=O)C1=CN(Cc2ccc(Br)cc2)S(=O)(=O)N(C)C1C (centres undefined) -0.639%
COc1ccc(Nc2ncnc3sc(C)cc23)cc1 68.5%
O=C(Nc1c(Br)cc2c(c1Br)Cc1cc([N+](=O)[O-])ccc1-2)C(Cl)Cl -16.6%
CSCCC1NC(=O)N(CC(=O)Nc2cccc(S(=O)(=O)N3CCCCCC3)c2)C1=O (centres undefined) 11.8%
COCCNC(=O)Cn1cc(C(=O)c2cccs2)c2ccccc21 7.95%
CC(C)N(C(=O)[C@H]1C[C@H](CC(=O)NCCC2=CCCCC2)C(=O)N2CCc3c([nH]c4cc(CCC(=O)N(C)C)ccc34)[C@]12C)C(C)C 10.3%
CC(=NNC(=O)c1ccncc1)c1ccc(Cl)c(Cl)c1 4.45%
CC(C#N)OC(=O)c1cccnc1SCC(=O)Nc1ccc2c(c1)OCO2 (centres undefined) -11.6%
Cc1nc2cc(NC(=O)Nc3cccc(F)c3)ccc2n1C 12.9%
COc1ccc(C(=O)Nc2cc(S(=O)(=O)N3CCCC3)ccc2Cl)cc1 5.82%
C[C@@H]1NS(=O)(=O)c2cc(Cl)ccc2O[C@@H]1c1ccccc1 2.48%
O=C(c1cccc(S(=O)(=O)N2CCCCCC2)c1)N1CCN(Cc2ccccc2)CC1 4.94%
NC(=O)N1CCc2ccccc21 -5.85%
Cc1ccc(C)c(C(C)NC(=O)C2CCCO2)c1 (centres undefined) -7.6%
CC(C)Cc1cc(C(=O)Nc2cc(Br)ccc2O)no1 42.2%
Cc1ccccc1OCC(=O)Nc1ccc(N2CCN(C(=O)C(C)C)CC2)c(Cl)c1 -59.2%
O=C(Cc1ccc(NC(=O)C2CCCN(C(=O)CCc3ccccc3)C2)cc1)Nc1ccc(C(=O)N2CCOCC2)cc1 (centres undefined) 8.07%
COc1ccc(CNC(=O)COC(=O)C2=Cc3ccccc3OC2)cc1 -1.47%
NC1=NOC(=O)C1C1CCCCC1 (centres undefined) -0.578%
Cc1ccc(S(=O)(=O)N2CCN(C(=O)COC(=O)/C=C/c3cccc(Cl)c3)CC2)c(C)c1 4.12%
Cc1nc2ccc(N)nc2nc1C -1.9%
O=C(Nc1nnc(C2CC2)s1)c1cc(Cl)sc1Cl 6.39%
Cc1ccc(C(=O)Oc2coc(CSc3nnc(NC(=O)c4cccs4)s3)cc2=O)cc1C 0.796%
O=C(NCc1cccnc1)C(=O)Nc1nc(-c2ccccc2)cs1 54.4%
Cc1cc([N+](=O)[O-])ccc1NC(=O)C1CCCO1 (centres undefined) -1.67%
COc1ccccc1OCCCC(=O)Nc1ccc2c(c1)OCCO2 24.7%
Cc1ccc(NC(=O)C2CCC(C(C)(C)C)CC2)cc1S(=O)(=O)N1CCOCC1 (centres undefined) -5.55%
O=C(Nc1ccn(CCCNCc2ccc3[nH]ccc3c2)c(=O)n1)OCc1ccccc1 -4.16%
O=C(Nc1cccc(S(=O)(=O)N2CCCC2)c1)c1cncc(Br)c1 15.2%
Cc1ccc(S(=O)(=O)N2CCN(C(=O)c3cc(S(=O)(=O)N4CCOCC4)ccc3F)CC2)cc1 -4.55%
O=c1c2ccccc2c(-c2ccc(F)cc2)nn1-c1ccc(C(F)(F)F)cc1 -11.9%
COc1ccc(S(=O)(=O)N2CCc3ccccc32)cc1C(=O)Nc1cc(S(C)(=O)=O)ccc1Cl -34%
Cc1cccc(C)c1NC(=O)CNC(=O)c1ccc2c(c1)OCCO2 4.28%

activation, active:
O=C(NC1CCCCC1)c1ccc(-c2ccc(Cl)cc2)o1 111%
FC(F)(F)c1cccc(N/N=C/c2ccccc2)c1 88.5%
O=C(NC1=NCCS1)c1ccc(Cl)s1 121%
Cc1ccc(NN=C2C(=O)OC(C)(C)OC2=O)c(C)c1 120%
Cc1nn(-c2ccc([N+](=O)[O-])cc2)c(N)c1-c1ccccc1 97.5%
O=C(Nc1ccc(N2CCCC2=O)cc1)c1cncc(Br)c1 114%
COC(=O)c1ccc(NCC(=O)c2ccccc2)cc1 146%
C=CCNc1cnn(-c2ccc(C)cc2)c(=O)c1Cl 108%
COC(=O)CCC(=O)N1CCCC(CO)(Cc2ccccc2)C1 (centres undefined) 94.6%
CN(C)c1ccc(CSc2ccccc2)cc1 106%
